Source: PubChem (National Center for Advancing Translational Sciences (NCATS))
Cycloheximide cs – Cycloheximide Counterscreen for Small Molecule Inhibitors of Shiga Toxin; cell reporter, cycloheximide protein synthesis inhibition counterscreen; max response, %; 300,000 compounds, 12% hits; in the data active = max response mostly above about 13%, no sharp cut-off; inactive = mostly below about 14%; note: read at 38.3 µM for the half of the compounds with a filed dose; 0% is about no effect
LmPK inhibitor – qHTS Assay for Inhibitors of Leishmania Mexicana Pyruvate Kinase (LmPK). Potency, µM (series often up to 57.5 µM), for the others: at the top dose activity change, negative = inhibition, usual class: inhibitors. Q27686. AID 1721, 2009. purified LmPK, Kinase-Glo ATP luminescence, 1 h. 290,000 compounds, 0.37% hits; note: potency is the fitted concentration of half-maximal effect; % is set by controls: 0 for no effect and ±100 for the full control effect
Target sequence (Q27686 whole entry, looked up): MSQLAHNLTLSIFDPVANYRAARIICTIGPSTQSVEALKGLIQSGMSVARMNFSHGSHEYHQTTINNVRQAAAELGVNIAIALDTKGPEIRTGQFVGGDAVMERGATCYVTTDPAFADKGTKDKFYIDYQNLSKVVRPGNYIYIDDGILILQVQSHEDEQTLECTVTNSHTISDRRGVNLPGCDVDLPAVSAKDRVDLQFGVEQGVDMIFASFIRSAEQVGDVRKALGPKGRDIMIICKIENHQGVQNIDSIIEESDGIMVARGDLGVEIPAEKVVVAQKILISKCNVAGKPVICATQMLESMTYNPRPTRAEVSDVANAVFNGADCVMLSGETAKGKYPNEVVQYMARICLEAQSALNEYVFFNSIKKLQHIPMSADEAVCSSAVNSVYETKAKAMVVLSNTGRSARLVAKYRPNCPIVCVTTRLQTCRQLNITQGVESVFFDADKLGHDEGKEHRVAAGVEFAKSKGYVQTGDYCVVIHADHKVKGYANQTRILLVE
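Kinase-Glo luminescence read after 1 h RT reaction of 0.1 nM LmPK with 0.5 mM PEP and 0.1 mM ADP. Activity scaled between uninhibited and enzyme-free controls.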
Tb PYK inh – qHTS of Trypanosoma Brucei Inhibitors. TbPYK enzyme, Kinase-Glo Plus ATP luminescence, 45 min. Potency, µM (doses to about 76.8 µM), for the others: top-dose activity, negative = inhibition, actives largely listed as inhibitors. 410,000 compounds, 0.12% hits; note: potency is the fitted concentration of half-maximal effect; % is set by controls: 0 for no effect and ±100 for the full control effect; nearly all actives have a fitted effect of over 50% in size
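Luminescence from Kinase-Glo Plus, added after a 45-minute room-temperature reaction, served as the end-point read-out. The enzyme and substrate were preincubated with compound before ADP (130 uM final) initiated turnover. Concentration-effect curves came from normalized qHTS data.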
Giardia FBPA inh – qHTS Assay for Inhibitors of Fructose-1,6-bisphosphate Aldolase from Giardia Lamblia; purified Giardia FBPA; Potency, µM (doses to about 59.6 µM), for inactives: top-dose activity, negative = inhibition, most hits filed as inhibitors; 290,000 compounds, 0.71% hits; AID 2451, 2010; note: potency is the fitted concentration of half-maximal effect; % is set by controls: 0 for no effect and ±100 for the full control effect; nearly all actives have a fitted effect of over 55% in size
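Giardia FBPA (40 nM reagent) was preincubated 10 min at RT with compound (up to 57.5 uM final), then substrate plus GAPDH/TPI/NAD/arsenate coupling system with diaphorase/resazurin was added; resorufin fluorescence (525/598 nm) was read after 20 min.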
RE007 growth inh – qHTS Assay for Inhibitors of the HIV-1 protein Vpr. S. pombe RE007 Vpr strain, BacTiter-Glo ATP luminescence, 24 h. Potency, µM (series often up to 92.2 µM), without a hit: top-dose activity change, negative = less growth, hits mostly inhibitors. 360,000 compounds, 0.21% hits; active = well fitted falling curve with a large enough effect; inconclusive = small, poorly fitted or top-dose-only effect; inactive = no such curve, though single readings can be large or run the other way; note: potency is the fitted concentration of half-maximal effect; % is set by controls: 0 for no effect and ±100 for the full control effect; nearly all actives have a fitted effect of over 50% in size
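Fission yeast strain RE007, carrying one chromosomally integrated HIV-1 vpr copy, was seeded at OD 0.01 in PMG+AL medium with 23 nL pinned compound. After 24 h at 30 °C and 99% humidity, viability was read by BacTiter-Glo luminescence.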
Shiga toxin inh – A qHTS for Small Molecule Inhibitors of Shiga Toxin. inhibition, % at 38.7 µM. Vero cells, Shiga toxin protein synthesis inhibition reporter. 290,000 compounds, 9.2% hits. AID 2315, 2010; in the data active = inhibition mostly above about 28%, no sharp cut-off; inactive = mostly below about 43%; note: 0% is about no effect
* hit, by the source's call; ? = inconclusive; nt = not tested or not shown. Only a selection was taken, and hits are over-represented in it overall. Unless noted, calls come from the whole dose curve; as a rule, active = well fitted curve in the direction sought with a large enough effect; inconclusive = small, poorly fitted or top-dose-only effect, or another doubt; inactive = no such curve, though single readings can be large; an effect the other way counts as inactive or inconclusive.

SMILES	Cycloheximide cs	LmPK inhibitor	Tb PYK inh	Giardia FBPA inh	RE007 growth inh	Shiga toxin inh
CCc1c(-c2ccccc2)nc2nc(C)c(C)nn12	-3	-1%	-3%	-4%	-3%	-8
COc1cc(OC)c(C(=O)Nc2cccc(C(C)=O)c2)cc1OC	19*	17%	-11%	1%	10%	25
Cc1cccc(-c2nc3c4c(-c5ccccc5)c(-c5ccccc5)oc4ncn3n2)c1	nt	nt	5%	nt	nt	nt
CC(NC(=O)C(=O)Nc1c2c(nn1-c1ccccc1)CSC2)c1ccccc1 (stereo unspecified)	nt	nt	-1%	nt	nt	nt
CC(=O)c1cc(F)c(N2CCOCC2)cc1C	10	-2%	0%	3%	-4%	19
CCCOc1cccc(C(=O)NC(=S)Nc2cccc(C(F)(F)F)c2)c1	-1	6%	4%	-15%	4%	28
CN1N=C(C(C)(C)C)CSC1=Nc1ccc(F)cc1	19*	-4%	2%	1%	-3%	36
Cc1cc(N/C=C/C(=O)c2ccccc2)ccc1Br	37*	-9%	-3%	0%	4%	56*
COCCNC(=O)C1CCCN(C(=O)c2ccc3ccccc3n2)CC1 (stereo unspecified)	nt	nt	1%	nt	57%	nt
COC(=O)c1ccc(COc2ccc(Cl)cc2)o1	20*	-1%	-9%	-3%	0%	75*
Cc1cc(OCc2cc(C(=O)N(Cc3nccn3C)C(C)C)no2)cc(C)c1Cl	26*	-8%	0%	nt	-7%	55*
CCOC(=O)c1cc2nc(Nc3ccc(OC)cc3)sc2s1	14*	0%	-10%	-5%	-2%	58*
CC1(C)c2ccccc2N2CC(=O)N[C@@]21/C=C/C=C/c1ccccc1	1	7%	-7%	-6%	9%	-8
N/C(=N\OC(=O)c1ccccc1)c1ccncc1	46*	-24%	-2%	6%	-18%	87*
O=C(CCSc1ccccc1)Nc1ccccc1Br	40*	1%	2%	6%	-19%	74*
COc1ccc(CCNC(=O)C/C(C)=N/NC(=O)c2cnccn2)cc1	36*	-3%	-3%	10%	3%	41*
O=c1c2sccc2nc(SCc2ccc([N+](=O)[O-])cc2)n1Cc1ccccn1	26*	0%	-1%	-2%	14%	62*
CCC(C)(C)C1CCc2[nH]nc(C(=O)NCc3ccccn3)c2C1 (stereo unspecified)	nt	nt	-4%	nt	5%	nt
COc1ccc(C(=O)Nc2cccc(/C=C/c3nc4ccccc4c(=O)[nH]3)c2)cc1	20*	-2%	-2%	-7%	-5%	107*
C=CCn1c2ccccc2c2n[nH]c(=S)nc21	-2	-29%	?	10%	16%	-9
CC(C)(C)n1ncc2c(=O)n(Cc3cccc(Cl)c3)cnc21	33*	8%	-1%	-1%	-15%	46*
O=C(Nc1nc2ccc(S(=O)(=O)N3CCCC3)cc2s1)c1ccccn1	38*	?	?	?	8%	60*
O=C(NC(=S)NCC1COc2ccccc2O1)c1ccccc1 (stereo unspecified)	7	3%	2%	0%	-24%	11
CCOc1ncccc1C(=O)OCC(=O)c1cccc(Br)c1	1	-4%	-1%	1%	1%	-7
CC(C)OCCCNC(=O)C(Cc1ccccc1)NS(=O)(=O)c1ccc2c(c1)CCC(=O)N2 (stereo unspecified)	-1	-1%	-1%	nt	0%	14
COc1cc(/C=C/C(=O)c2ccc(O)cc2)ccc1OCC#N	71*	5%	-3%	7%	-4%	85*
CC(C)CCN1C(=O)c2ccc(C(=O)Nc3ccccn3)cc2C1=O	2	-4%	-12%	nt	-23%	30
CN(Cc1ccccc1)C(=O)COC(=O)c1ccc2c(c1)OCO2	33*	-3%	3%	6%	-5%	54*
COC(=O)c1ccc(C(=O)N2CCCC(CNC(=O)c3ccccc3Cl)C2)cc1 (stereo unspecified)	13*	3%	3%	3%	-18%	69
COc1ccc(/C=N/NC(=O)c2cc(-c3ccccc3)nc3ccccc23)c(OC)c1	18*	-7%	-8%	-16%	-6%	40
